Results taken from the supplement of paper PMC10849652.
Of roughly 7,900 targets only a part is listed; those with a hit were picked by preference. About 0.6% of all pairs of compound and target were hits.

Key:
Assay in all cases: log2 fold change, soluble protein after heating vs DMSO (PISA); higher = thermal stabilisation; K562 cells, 10 uM, 30 min; active = over 0.2 and 3.5 SD of the protein, either way, in both replicates (recomputed)
bafetinib = compound: Cc1ccc(NC(=O)c2ccc(CN3CC[C@H](N(C)C)C3)c(C(F)(F)F)c2)cc1Nc1nccc(-c2cncnc2)n1 [bafetinib]
In short: (§1)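 Aliquots of K562 cells (2×10^6 cells/mL) treated with 10 μM compound for 30 min were heated for 3 min over 48°C-58°C. After pooling and extraction in PBS with 0.5% NP-40 at 4°C, soluble protein from a 21,000xg, 90 min spin was quantified by TMTpro 16plex LC-MS/MS with channel sums equalised. Thermal stability is expressed against control samples, from duplicates, as a log2 fold change.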

[1] = compound: Cc1cccc(CC(=O)N2CCc3c2ccc(-c2cn(C)c4ncnc(N)c24)c3F)n1
In short: as §1

nilotinib = compound: Cc1cn(-c2cc(NC(=O)c3ccc(C)c(Nc4nccc(-c5cccnc5)n4)c3)cc(C(F)(F)F)c2)cn1 [nilotinib]
In short: as §1

[2] = compound: Cc1nc(Nc2n[nH]c3c2CN(C(=O)N[C@H](CN(C)C)c2ccccc2)C3(C)C)c2sccc2n1
In short: as §1

dasatinib = compound: Cc1nc(Nc2ncc(C(=O)Nc3c(C)cccc3Cl)s2)cc(N2CCN(CCO)CC2)n1 [dasatinib]
In short: as §1

[3] = compound: Cc1ncc(-c2ccnc(Nc3ccc(S(C)(=O)=O)cc3)n2)n1C(C)C
In short: as §1

[4] = compound: Cn1cc(-c2ccc3c(c2)CCN3C(=O)Cc2cccc(C(F)(F)F)c2)c2c(N)ncnc21
In short: as §1

[5] = compound: Cn1cc(-c2ccc3nnc(C(F)(F)c4ccc5ncccc5c4)n3n2)cn1
In short: as §1

tipifarnib = compound: Cn1cncc1[C@@](N)(c1ccc(Cl)cc1)c1ccc2c(c1)c(-c1cccc(Cl)c1)cc(=O)n2C [tipifarnib]
In short: as §1

mubritinib = compound: FC(F)(F)c1ccc(/C=C/c2nc(COc3ccc(CCCCn4ccnn4)cc3)co2)cc1 [mubritinib]
In short: as §1

Measured: log2 fold change

VPS11 (UniProt Q9H270)
inactive: bafetinib -0.033 | [1] 0.006 | nilotinib -0.048 | [2] -0.006 | dasatinib -0.154 | [3] 0.005 | [4] -0.016 | [5] -0.004 | tipifarnib -0.093 | mubritinib 0.027

WDR11 (UniProt Q9BZH6)
inactive: bafetinib 0.063 | [1] -0.067 | nilotinib -0.229 | [2] 0.051 | dasatinib 0.056 | [3] -0.121 | [4] -0.018 | [5] 0.046 | tipifarnib 0.038 | mubritinib 0.051

UGGT1 (UniProt Q9NYU2)
inactive: bafetinib -0.005 | [1] -0.007 | nilotinib -0.015 | [2] 0.016 | dasatinib -0.007 | [3] -0.036 | [4] -0.017 | [5] -0.001 | tipifarnib -0.026 | mubritinib -0.043

VPS37A (UniProt Q8NEZ2)
inactive: bafetinib -0.065 | [1] -0.06 | nilotinib -0.134 | [2] -0.27 | dasatinib -0.168 | [3] -0.039 | [4] 0.048 | [5] 0.014 | tipifarnib -0.112 | mubritinib -0.038

TXNL1 (UniProt O43396)
Sequence of UniProt O43396 (O43396 whole entry, looked up): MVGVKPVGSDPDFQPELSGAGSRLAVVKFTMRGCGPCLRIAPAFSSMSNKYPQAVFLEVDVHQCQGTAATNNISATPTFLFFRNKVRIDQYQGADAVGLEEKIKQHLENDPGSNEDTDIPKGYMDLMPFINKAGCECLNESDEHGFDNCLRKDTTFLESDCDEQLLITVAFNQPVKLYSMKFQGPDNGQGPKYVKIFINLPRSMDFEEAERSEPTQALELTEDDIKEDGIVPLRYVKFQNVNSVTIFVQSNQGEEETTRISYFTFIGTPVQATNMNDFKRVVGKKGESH
inactive: bafetinib 0.04 | [1] 0.005 | nilotinib -0.035 | [2] -0.006 | dasatinib -0.074 | [3] 0.008 | [4] -0.004 | [5] -0.035 | tipifarnib -0.06 | mubritinib 0.057

TMEM192 (UniProt Q8IY95)
inactive: bafetinib -0.148 | [1] -0.083 | nilotinib 0.019 | [2] -0.002 | dasatinib 0.109 | [3] -0.042 | [4] -0.034 | [5] -0.051 | tipifarnib 0.051 | mubritinib -0.032

WEE1 (UniProt P30291)
Sequence of UniProt P30291 (P30291 whole entry, looked up): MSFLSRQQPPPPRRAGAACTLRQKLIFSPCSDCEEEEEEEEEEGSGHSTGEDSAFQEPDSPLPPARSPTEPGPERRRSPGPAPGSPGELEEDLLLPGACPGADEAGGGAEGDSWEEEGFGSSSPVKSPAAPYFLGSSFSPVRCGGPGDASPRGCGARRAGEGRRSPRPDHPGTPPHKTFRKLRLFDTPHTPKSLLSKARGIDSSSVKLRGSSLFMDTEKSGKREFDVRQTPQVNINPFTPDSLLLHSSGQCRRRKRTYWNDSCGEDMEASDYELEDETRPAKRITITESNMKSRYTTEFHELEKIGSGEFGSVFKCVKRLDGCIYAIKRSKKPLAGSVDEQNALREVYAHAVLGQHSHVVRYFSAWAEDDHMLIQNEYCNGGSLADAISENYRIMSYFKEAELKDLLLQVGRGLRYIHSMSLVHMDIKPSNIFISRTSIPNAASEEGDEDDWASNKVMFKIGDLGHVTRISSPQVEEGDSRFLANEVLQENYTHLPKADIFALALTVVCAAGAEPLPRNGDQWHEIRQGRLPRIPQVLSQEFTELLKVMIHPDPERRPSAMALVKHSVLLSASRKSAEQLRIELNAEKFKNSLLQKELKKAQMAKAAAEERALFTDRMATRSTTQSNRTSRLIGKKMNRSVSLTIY
inactive: bafetinib -0.152 | [1] -0.062 | nilotinib 0.182 | [3] 0.311 | [4] -0.043 | [5] -0.037 | tipifarnib -0.037 | mubritinib 0.394
active: [2] -0.905 | dasatinib 0.805

TRIM44 (UniProt Q96DX7)
Sequence of UniProt Q96DX7 (Q96DX7 whole entry, looked up): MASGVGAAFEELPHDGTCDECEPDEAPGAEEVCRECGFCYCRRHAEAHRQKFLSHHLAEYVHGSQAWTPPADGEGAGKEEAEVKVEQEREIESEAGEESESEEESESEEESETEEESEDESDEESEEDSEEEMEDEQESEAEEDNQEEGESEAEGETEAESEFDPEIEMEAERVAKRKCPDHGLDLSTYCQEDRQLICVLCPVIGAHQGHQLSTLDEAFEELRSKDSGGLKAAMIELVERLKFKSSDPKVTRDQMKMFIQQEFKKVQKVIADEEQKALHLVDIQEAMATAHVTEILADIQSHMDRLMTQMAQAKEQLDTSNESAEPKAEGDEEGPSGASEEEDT
inactive: bafetinib -0.033 | [1] -0.01 | nilotinib -0.024 | [2] -0.023 | dasatinib -0.029 | [3] 0.026 | [4] 0.002 | [5] 0.051 | tipifarnib -0.041 | mubritinib 0.065

TOM1 isoform 2 (UniProt O60784)
inactive: bafetinib -0.122 | [1] 0.026 | nilotinib -0.055 | [2] -0.104 | dasatinib -0.034 | [3] 0.116 | [4] -0.015 | [5] -0.012 | tipifarnib 0.022 | mubritinib -0.033

TMEM214 (UniProt Q6NUQ4)
inactive: bafetinib 0.017 | [1] 0.029 | nilotinib -0.117 | [2] -0.02 | dasatinib -0.071 | [3] 0.023 | [4] -0.022 | [5] -0.041 | tipifarnib -0.047 | mubritinib 0.005

WASHC2A (UniProt Q641Q2)
inactive: bafetinib -0.078 | [1] -0.025 | nilotinib 0.002 | [2] -0.039 | dasatinib 0.022 | [3] -0.012 | [4] -0.088 | [5] 0.035 | tipifarnib 0.052 | mubritinib 0.004

TRAPPC11 (UniProt Q7Z392)
inactive: bafetinib 0.065 | [1] 0.05 | nilotinib -0.098 | [2] -0.129 | dasatinib -0.159 | [3] 0.01 | [4] -0.04 | [5] -0.03 | tipifarnib -0.06 | mubritinib 0.04

TRIP10 isoform 2 (UniProt Q15642)
Sequence of UniProt Q15642 (Q15642 whole entry, looked up): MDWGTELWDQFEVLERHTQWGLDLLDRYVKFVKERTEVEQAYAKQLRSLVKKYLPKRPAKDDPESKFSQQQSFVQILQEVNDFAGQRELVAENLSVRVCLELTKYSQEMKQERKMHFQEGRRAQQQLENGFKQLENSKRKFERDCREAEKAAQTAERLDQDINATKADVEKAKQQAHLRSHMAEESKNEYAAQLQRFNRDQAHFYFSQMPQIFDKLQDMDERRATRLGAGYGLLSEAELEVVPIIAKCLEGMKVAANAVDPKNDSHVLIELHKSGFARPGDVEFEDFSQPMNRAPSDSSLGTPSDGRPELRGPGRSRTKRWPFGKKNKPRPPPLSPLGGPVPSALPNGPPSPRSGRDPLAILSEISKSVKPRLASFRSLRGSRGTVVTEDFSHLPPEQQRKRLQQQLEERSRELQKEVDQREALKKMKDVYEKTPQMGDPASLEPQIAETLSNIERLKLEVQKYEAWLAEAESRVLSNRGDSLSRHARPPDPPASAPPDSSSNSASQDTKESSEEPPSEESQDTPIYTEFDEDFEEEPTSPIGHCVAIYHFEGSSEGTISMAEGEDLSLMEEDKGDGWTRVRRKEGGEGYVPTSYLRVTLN
inactive: bafetinib -0.019 | [1] 0.026 | nilotinib 0.005 | [2] -0.174 | dasatinib 0.035 | [3] -0.162 | [4] -0.033 | [5] -0.135 | tipifarnib -0.04 | mubritinib 0.142

UBA6
inactive: bafetinib 0.009 | [1] 0.036 | nilotinib 0.062 | [2] -0.137 | dasatinib -0.035 | [3] -0.024 | [4] 0.016 | [5] -0.024 | tipifarnib -0.075
active: mubritinib 0.228

TNFAIP8 isoform 4 (UniProt O95379)
Sequence of UniProt O95379 (O95379 whole entry, looked up): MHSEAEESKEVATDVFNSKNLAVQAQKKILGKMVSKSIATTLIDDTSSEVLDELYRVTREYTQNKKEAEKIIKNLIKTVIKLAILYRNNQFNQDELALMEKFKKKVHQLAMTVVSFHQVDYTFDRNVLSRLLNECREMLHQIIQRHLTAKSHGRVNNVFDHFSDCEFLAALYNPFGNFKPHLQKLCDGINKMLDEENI
inactive: bafetinib -0.079 | [1] 0.014 | nilotinib -0.045 | [2] -0.095 | dasatinib -0.109 | [3] 0.007 | [4] 0.047 | [5] 0.005 | tipifarnib -0.023 | mubritinib 0.031

TMEM177 (UniProt Q53S58)
inactive: bafetinib -0.123 | [1] 0.054 | nilotinib -0.001 | [2] -0.005 | dasatinib -0.045 | [3] 0.023 | [4] -0.019 | [5] 0.016 | tipifarnib 0.004 | mubritinib 0.026

USP34 (UniProt Q70CQ2)
inactive: bafetinib -0.004 | [1] -0.002 | nilotinib -0.054 | [2] 0.034 | dasatinib -0.141 | [3] -0.223 | [4] -0.012 | [5] 0.033 | tipifarnib -0.134 | mubritinib -0.049

VTA1 (UniProt Q9NP79)
Sequence of UniProt Q9NP79 (Q9NP79 whole entry, looked up): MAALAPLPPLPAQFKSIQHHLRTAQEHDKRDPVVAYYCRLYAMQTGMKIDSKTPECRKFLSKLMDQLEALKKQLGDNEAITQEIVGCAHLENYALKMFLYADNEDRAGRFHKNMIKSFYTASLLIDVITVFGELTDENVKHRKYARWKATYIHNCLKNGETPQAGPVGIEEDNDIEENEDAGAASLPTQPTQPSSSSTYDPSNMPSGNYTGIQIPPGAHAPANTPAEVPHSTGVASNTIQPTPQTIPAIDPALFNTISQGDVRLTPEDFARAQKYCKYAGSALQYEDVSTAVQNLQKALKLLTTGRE
inactive: bafetinib -0.035 | [1] 0.081 | nilotinib -0.07 | [2] -0.011 | dasatinib -0.109 | [3] -0.005 | [4] 0.035 | [5] 0 | tipifarnib -0.109 | mubritinib 0.033

TMEM70 (UniProt Q9BUB7)
Sequence of UniProt Q9BUB7 (Q9BUB7 whole entry, looked up): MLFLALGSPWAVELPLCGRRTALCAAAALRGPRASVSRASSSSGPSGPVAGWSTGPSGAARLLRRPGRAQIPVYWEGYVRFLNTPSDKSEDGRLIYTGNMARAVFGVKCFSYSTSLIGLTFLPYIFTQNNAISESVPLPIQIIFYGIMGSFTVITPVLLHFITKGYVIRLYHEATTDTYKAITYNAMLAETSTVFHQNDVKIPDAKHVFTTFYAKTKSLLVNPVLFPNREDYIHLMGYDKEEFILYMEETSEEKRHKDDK
inactive: bafetinib -0.141 | [1] 0.026 | nilotinib 0.028 | [2] -0.003 | dasatinib -0.094 | [3] 0.018 | [4] 0.06 | [5] 0.023 | tipifarnib -0.02 | mubritinib 0.017

TNFRSF8 (UniProt P28908)
Sequence of UniProt P28908 (P28908 whole entry, looked up): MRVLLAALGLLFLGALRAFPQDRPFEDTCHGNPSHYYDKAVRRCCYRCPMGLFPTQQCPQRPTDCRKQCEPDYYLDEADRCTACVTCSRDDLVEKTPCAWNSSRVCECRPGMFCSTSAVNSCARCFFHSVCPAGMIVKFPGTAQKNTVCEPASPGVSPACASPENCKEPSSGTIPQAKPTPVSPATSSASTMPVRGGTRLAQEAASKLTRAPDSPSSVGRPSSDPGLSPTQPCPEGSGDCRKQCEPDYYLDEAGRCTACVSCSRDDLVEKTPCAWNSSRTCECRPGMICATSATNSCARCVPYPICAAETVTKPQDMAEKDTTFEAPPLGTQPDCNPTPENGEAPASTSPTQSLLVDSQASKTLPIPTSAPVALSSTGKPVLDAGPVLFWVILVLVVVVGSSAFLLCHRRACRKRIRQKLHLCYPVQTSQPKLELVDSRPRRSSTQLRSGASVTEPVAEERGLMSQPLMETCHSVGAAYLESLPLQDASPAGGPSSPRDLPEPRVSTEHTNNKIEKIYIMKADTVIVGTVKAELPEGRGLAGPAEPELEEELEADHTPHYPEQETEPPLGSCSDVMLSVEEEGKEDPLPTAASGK
inactive: bafetinib 0.01 | [1] -0.089 | nilotinib 0.074 | [2] -0.049 | dasatinib 0.032 | [3] 0.043 | [4] 0.014 | [5] 0.032 | tipifarnib 0.042 | mubritinib 0.069

WDR41 (UniProt Q9HAD4)
Sequence of UniProt Q9HAD4 (Q9HAD4 whole entry, looked up): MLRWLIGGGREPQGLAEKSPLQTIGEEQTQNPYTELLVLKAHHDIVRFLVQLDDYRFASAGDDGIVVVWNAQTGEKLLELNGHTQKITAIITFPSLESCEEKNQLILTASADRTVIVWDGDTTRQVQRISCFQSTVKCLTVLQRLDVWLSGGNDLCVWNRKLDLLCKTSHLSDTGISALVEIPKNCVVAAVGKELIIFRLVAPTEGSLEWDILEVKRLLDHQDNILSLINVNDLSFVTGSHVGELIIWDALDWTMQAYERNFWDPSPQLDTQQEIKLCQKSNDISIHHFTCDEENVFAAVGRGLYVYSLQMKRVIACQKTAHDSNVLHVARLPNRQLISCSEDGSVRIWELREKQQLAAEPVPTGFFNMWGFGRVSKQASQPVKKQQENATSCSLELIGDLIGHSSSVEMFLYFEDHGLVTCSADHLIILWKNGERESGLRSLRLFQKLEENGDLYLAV
inactive: bafetinib -0.139 | [1] 0.169 | nilotinib 0 | [2] -0.076 | dasatinib -0.082 | [3] -0.017 | [4] 0.012 | [5] -0.003 | tipifarnib 0.023 | mubritinib 0.071

UBA1 (UniProt P22314)
active: mubritinib 0.395
inactive: bafetinib 0.034 | [1] 0.187 | nilotinib -0.089 | [2] -0.062 | dasatinib -0.216 | [3] 0.062 | [4] 0.027 | [5] 0.121 | tipifarnib -0.235

TMEM223 (UniProt A0PJW6)
Sequence of UniProt A0PJW6 (A0PJW6 whole entry, looked up): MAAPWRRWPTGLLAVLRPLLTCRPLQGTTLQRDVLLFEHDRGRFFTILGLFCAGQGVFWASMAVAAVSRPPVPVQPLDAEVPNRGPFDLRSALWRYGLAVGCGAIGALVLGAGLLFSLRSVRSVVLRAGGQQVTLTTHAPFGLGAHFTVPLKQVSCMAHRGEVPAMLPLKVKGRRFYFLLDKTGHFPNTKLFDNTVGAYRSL
inactive: bafetinib -0.156 | [1] -0.005 | nilotinib 0.032 | [2] 0.033 | dasatinib -0.052 | [3] -0.079 | [4] -0.025 | [5] 0.038 | tipifarnib 0.013 | mubritinib 0.044

U2AF1 isoform 2 (UniProt Q01081)
Sequence of UniProt Q01081 (Q01081 whole entry, looked up): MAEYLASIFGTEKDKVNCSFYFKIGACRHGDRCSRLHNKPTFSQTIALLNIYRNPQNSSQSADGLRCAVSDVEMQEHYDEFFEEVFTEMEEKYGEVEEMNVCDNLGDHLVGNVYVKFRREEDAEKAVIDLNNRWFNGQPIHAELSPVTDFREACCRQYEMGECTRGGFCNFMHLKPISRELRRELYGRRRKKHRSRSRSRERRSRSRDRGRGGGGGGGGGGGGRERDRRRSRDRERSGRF
inactive: bafetinib 0.037 | [1] -0.06 | nilotinib -0.017 | dasatinib -0.056 | [3] 0.058 | [4] 0.01 | [5] -0.06 | tipifarnib 0.034 | mubritinib -0.099
active: [2] -1.31

TRMT10C (UniProt Q7L0Y3)
Sequence of UniProt Q7L0Y3 (Q7L0Y3 whole entry, looked up): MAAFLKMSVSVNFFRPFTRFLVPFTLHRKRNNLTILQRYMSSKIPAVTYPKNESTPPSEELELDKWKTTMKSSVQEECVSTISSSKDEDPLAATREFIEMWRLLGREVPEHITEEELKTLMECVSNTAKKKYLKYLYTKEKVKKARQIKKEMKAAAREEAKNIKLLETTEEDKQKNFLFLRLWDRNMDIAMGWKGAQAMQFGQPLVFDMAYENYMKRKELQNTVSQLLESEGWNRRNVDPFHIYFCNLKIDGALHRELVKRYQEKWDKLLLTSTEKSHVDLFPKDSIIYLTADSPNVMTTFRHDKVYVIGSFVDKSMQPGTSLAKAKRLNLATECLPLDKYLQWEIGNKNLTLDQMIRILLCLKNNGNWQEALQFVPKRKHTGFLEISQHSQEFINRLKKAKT
inactive: bafetinib -0.044 | [1] 0.107 | nilotinib -0.043 | [2] -0.066 | dasatinib -0.181 | [3] 0.012 | [4] 0.046 | [5] 0.038 | tipifarnib -0.037 | mubritinib 0.153

VPS33A (UniProt Q96AX1)
inactive: bafetinib -0.066 | [1] 0.091 | nilotinib -0.071 | [2] -0.124 | dasatinib -0.123 | [3] -0.039 | [4] -0.019 | [5] -0.094 | tipifarnib -0.064 | mubritinib 0.098

VTI1B (UniProt Q9UEU0)
Sequence of UniProt Q9UEU0 (Q9UEU0 whole entry, looked up): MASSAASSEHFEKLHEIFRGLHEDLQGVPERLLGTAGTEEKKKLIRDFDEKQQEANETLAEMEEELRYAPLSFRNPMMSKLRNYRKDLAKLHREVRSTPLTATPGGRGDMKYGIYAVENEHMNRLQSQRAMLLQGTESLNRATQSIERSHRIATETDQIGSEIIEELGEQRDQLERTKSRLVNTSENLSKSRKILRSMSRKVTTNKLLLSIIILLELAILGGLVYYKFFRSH
inactive: bafetinib -0.064 | [1] -0.177 | nilotinib 0.013 | [2] 0.015 | dasatinib -0.011 | [3] 0.027 | [4] 0 | [5] 0.037 | tipifarnib 0.085 | mubritinib -0.055

TRMT10A (UniProt Q8TBZ6)
inactive: bafetinib 0.006 | [1] -0.022 | nilotinib 0.005 | [2] -0.018 | dasatinib -0.059 | [3] -0.002 | [4] 0.104 | [5] 0.008 | tipifarnib -0.022 | mubritinib 0.05

TXNRD1 (UniProt Q16881)
active: mubritinib 0.225
inactive: bafetinib -0.012 | [1] -0.011 | nilotinib 0.097 | [2] -0.013 | dasatinib -0.013 | [3] -0.002 | [4] 0.067 | [5] 0.021 | tipifarnib -0.107

USP24 (UniProt Q9UPU5)
inactive: bafetinib 0.037 | [1] 0.034 | nilotinib 0.096 | [2] 0.007 | dasatinib -0.098 | [3] 0.09 | [4] 0.144 | [5] 0.105 | tipifarnib -0.072 | mubritinib 0.056
